We go through seven sequences from PMC4081100, “A DNA-binding-site landscape and regulatory network analysis for NAC transcription factors in Arabidopsis thaliana”.

Common to all, as to assay: universal protein binding microarray (PBM); transcription factors of Arabidopsis thaliana; high values mean tight binding
What all share (conditions): protein: recombinant; tags: GST; chain copies: 2; dsDNA, one strand shown

One test concerns the target T1, GST-ANAC092(1-176) (Arabidopsis thaliana, UniProt Q9FKA0 1-176).
T1 sequence: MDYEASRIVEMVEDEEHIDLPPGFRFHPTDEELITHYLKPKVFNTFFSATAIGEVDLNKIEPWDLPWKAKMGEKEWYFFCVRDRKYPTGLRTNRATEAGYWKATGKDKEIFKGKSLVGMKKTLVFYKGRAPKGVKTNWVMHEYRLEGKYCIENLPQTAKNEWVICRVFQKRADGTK
A digest of the protocol:
(§1)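 Binding is expressed as the normalised enrichment score (E-score). Proteins carrying a GST tag, whether NAC-domain, full-length or DNA-binding-domain forms, were induced in cells, and zinc acetate was added for zinc-finger proteins. After purification on glutathione–Sepharose 4B and quantification by A280 or anti-GST western blot, each was applied in duplicate at 200 to 500 nM final to custom all-10-mer Agilent 4 × 180K arrays made double-stranded by primer extension. Gapped and ungapped 8-mers were scored.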

The next test deals with T2, GST-ANAC019 NAC domain (Arabidopsis thaliana, UniProt Q9C932 14-162).
T2 sequence: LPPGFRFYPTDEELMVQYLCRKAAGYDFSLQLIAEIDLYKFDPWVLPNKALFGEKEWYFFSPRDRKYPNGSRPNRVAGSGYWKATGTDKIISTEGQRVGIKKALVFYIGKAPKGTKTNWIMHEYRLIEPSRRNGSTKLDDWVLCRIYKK
The essentials:
as §1

Another test has as its target T3, GST-ANAC055(1-171) (Arabidopsis thaliana, UniProt Q9LDY8 1-171).
T3 sequence: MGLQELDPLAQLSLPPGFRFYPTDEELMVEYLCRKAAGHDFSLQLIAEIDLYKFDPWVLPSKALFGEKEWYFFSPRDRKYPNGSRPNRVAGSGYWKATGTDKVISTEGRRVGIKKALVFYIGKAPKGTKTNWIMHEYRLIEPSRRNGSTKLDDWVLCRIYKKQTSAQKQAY
The essentials:
as §1

For the next test, the target named is T4, GST-ATAF1 NAC domain (Arabidopsis thaliana, UniProt Q39013 7-158).
T4 sequence: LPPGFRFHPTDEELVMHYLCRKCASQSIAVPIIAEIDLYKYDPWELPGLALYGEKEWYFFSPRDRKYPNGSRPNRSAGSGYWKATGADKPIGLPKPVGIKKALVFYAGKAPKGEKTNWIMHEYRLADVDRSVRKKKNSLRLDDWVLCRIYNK
A digest of the protocol:
as §1

Test [1] has as its target T5, GST-ANAC092(1-285) full length (Arabidopsis thaliana, UniProt Q9FKA0 1-285).
T5 sequence: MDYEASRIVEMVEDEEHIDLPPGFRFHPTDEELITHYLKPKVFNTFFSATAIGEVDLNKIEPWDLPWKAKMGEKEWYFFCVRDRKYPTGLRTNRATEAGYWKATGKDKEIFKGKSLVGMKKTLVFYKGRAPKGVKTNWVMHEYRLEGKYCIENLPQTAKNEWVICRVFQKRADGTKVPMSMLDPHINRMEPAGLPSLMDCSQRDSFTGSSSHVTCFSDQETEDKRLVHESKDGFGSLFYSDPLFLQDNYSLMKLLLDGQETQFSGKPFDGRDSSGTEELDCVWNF
A digest of the protocol:
as §1

The target in the next test is T6, GST-NAP(1-166) (Arabidopsis thaliana, UniProt O49255 1-166).
T6 sequence: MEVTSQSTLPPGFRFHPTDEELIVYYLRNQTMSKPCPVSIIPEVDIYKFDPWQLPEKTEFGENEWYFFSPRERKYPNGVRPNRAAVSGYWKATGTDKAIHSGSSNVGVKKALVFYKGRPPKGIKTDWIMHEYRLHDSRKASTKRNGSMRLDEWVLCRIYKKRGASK
A digest of the protocol: as §1

For another test, the target named is T7, GST-NST2(1-184) (Arabidopsis thaliana, UniProt Q9M274 1-184).
T7 sequence: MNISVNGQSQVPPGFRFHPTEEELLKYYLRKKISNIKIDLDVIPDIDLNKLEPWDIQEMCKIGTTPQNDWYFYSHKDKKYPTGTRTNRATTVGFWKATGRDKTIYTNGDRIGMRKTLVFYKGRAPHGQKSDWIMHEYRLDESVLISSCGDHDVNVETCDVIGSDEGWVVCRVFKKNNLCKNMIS
The essentials:
as §1

The next test deals with T8, GST-SND1(1-203) (Arabidopsis thaliana, UniProt Q9LPI7 1-203).
T8 sequence: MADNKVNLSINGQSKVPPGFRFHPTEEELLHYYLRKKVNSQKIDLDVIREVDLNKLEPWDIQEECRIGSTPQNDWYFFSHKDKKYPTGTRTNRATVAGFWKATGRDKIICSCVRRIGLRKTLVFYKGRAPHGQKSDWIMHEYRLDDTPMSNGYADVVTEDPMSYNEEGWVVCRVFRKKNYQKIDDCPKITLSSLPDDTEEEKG
The essentials: as §1

In another test the target is T9, GST-VND3 NAC domain (Arabidopsis thaliana, UniProt Q9FH59 12-162).
T9 sequence: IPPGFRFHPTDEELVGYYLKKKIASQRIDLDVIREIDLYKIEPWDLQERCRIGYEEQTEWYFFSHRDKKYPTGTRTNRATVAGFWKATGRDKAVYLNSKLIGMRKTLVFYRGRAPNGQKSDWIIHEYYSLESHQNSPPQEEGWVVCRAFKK
A digest of the protocol: as §1

A further test deals with T10, GST-VND7 NAC domain (Arabidopsis thaliana, UniProt Q9C8W9 9-158).
T10 sequence: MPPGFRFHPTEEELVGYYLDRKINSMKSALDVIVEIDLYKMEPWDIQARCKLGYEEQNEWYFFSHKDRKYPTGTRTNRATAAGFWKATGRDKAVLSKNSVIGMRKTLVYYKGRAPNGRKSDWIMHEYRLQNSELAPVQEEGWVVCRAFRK
A digest of the protocol: as §1

For CACGGCAG, the binding signal with GST-ANAC092(1-176) turned out to be 0.39 E-score; in the test with GST-ANAC019 NAC domain, 0.457 E-score; in the test with GST-ANAC055(1-171) it was 0.403 E-score; with GST-ATAF1 NAC domain it was 0.307 E-score; in test [1], 0.426 E-score; with GST-NAP(1-166) it was 0.227 E-score. Besides, the binding signal in the test with GST-NST2(1-184) is 0.0722 E-score; with GST-SND1(1-203), 0.11 E-score; in the test with GST-VND3 NAC domain, 0.412 E-score; in the test with GST-VND7 NAC domain it was 0.384 E-score.

With AAGCGTGT, the binding signal with GST-ANAC092(1-176) was 0.421 E-score; in the test with GST-ANAC019 NAC domain, 0.242 E-score; in the test with GST-ANAC055(1-171), 0.167 E-score; with GST-ATAF1 NAC domain it was 0.207 E-score; in test [1], 0.44 E-score; with GST-NAP(1-166), 0.133 E-score. For the same sequence, the binding signal was determined as 0.192 E-score with GST-NST2(1-184), 0.186 E-score with GST-SND1(1-203), 0.126 E-score with GST-VND3 NAC domain and 0.213 E-score with GST-VND7 NAC domain.

Turning to TCACGGCA, the binding signal with GST-ANAC092(1-176) was found to be 0.398 E-score; in the test with GST-ANAC019 NAC domain it was 0.473 E-score; with GST-ANAC055(1-171) it was 0.438 E-score; with GST-ATAF1 NAC domain it was 0.385 E-score; in test [1], 0.429 E-score; in the test with GST-NAP(1-166) it was 0.344 E-score. In addition, the binding signal with GST-NST2(1-184) is 0.177 E-score; with GST-SND1(1-203) it was 0.16 E-score; with GST-VND3 NAC domain, 0.45 E-score; in the test with GST-VND7 NAC domain, 0.456 E-score.

As to TGGCGTAA, the binding signal with GST-ANAC092(1-176) amounted to 0.44 E-score; with GST-ANAC019 NAC domain, 0.0928 E-score; in the test with GST-ANAC055(1-171), 0.127 E-score; with GST-ATAF1 NAC domain, 0.16 E-score; in test [1], 0.439 E-score; with GST-NAP(1-166), 0.101 E-score. For the same sequence, the binding signal with GST-NST2(1-184) was found to be 0.346 E-score; in the test with GST-SND1(1-203), 0.482 E-score; in the test with GST-VND3 NAC domain, 0.191 E-score; with GST-VND7 NAC domain, 0.246 E-score.

In the case of ATGGCGTG, the binding signal came out at 0.443 E-score with GST-ANAC092(1-176); 0.196 E-score with GST-ANAC019 NAC domain; 0.138 E-score in the test with GST-ANAC055(1-171); 0.17 E-score in the test with GST-ATAF1 NAC domain; 0.456 E-score in [1]; 0.161 E-score with GST-NAP(1-166). The binding signal with GST-NST2(1-184) was found to be 0.227 E-score; in the test with GST-SND1(1-203) it was 0.249 E-score; with GST-VND3 NAC domain, 0.151 E-score; with GST-VND7 NAC domain, 0.155 E-score.

In the case of AGCGTGTA, the binding signal with GST-ANAC092(1-176) was found to be 0.418 E-score; with GST-ANAC019 NAC domain, 0.0634 E-score; with GST-ANAC055(1-171), 0.112 E-score; in the test with GST-ATAF1 NAC domain, 0.136 E-score; in test [1], 0.436 E-score; in the test with GST-NAP(1-166), 0.198 E-score. Further, the binding signal with GST-NST2(1-184) turned out to be 0.22 E-score; in the test with GST-SND1(1-203), 0.274 E-score; with GST-VND3 NAC domain it was 0.129 E-score; with GST-VND7 NAC domain it was 0.163 E-score.

Consider GCGTGTTA, for which the binding signal stood at 0.415 E-score in the test with GST-ANAC092(1-176); 0.214 E-score with GST-ANAC019 NAC domain; 0.174 E-score in the test with GST-ANAC055(1-171); 0.141 E-score in the test with GST-ATAF1 NAC domain; 0.432 E-score in test [1]; 0.227 E-score with GST-NAP(1-166). Further, the binding signal with GST-NST2(1-184) was found to be 0.178 E-score; in the test with GST-SND1(1-203), 0.199 E-score; with GST-VND3 NAC domain, 0.212 E-score; in the test with GST-VND7 NAC domain, 0.113 E-score.
